Experimental findings from ChEMBL document CHEMBL3988442, “University of Dundee, Small-Polar-MMV Screening Library” (2021) are described below.

For some of these results: Potency and affinity values are given separately.

Common to all, as to design: scale not given: direction of the effect not stated beside the values
The target of test [1] is Protein translocase subunit SecA (Escherichia coli (strain K12)) (UniProt P10408). Kind of test: Assay to Identify E. coli SecA ATPase Inhibitors. It counts as functional. The settings on record: 30 µM.
Sequence of Protein translocase subunit SecA (Escherichia coli (strain K12)) (P10408 whole entry): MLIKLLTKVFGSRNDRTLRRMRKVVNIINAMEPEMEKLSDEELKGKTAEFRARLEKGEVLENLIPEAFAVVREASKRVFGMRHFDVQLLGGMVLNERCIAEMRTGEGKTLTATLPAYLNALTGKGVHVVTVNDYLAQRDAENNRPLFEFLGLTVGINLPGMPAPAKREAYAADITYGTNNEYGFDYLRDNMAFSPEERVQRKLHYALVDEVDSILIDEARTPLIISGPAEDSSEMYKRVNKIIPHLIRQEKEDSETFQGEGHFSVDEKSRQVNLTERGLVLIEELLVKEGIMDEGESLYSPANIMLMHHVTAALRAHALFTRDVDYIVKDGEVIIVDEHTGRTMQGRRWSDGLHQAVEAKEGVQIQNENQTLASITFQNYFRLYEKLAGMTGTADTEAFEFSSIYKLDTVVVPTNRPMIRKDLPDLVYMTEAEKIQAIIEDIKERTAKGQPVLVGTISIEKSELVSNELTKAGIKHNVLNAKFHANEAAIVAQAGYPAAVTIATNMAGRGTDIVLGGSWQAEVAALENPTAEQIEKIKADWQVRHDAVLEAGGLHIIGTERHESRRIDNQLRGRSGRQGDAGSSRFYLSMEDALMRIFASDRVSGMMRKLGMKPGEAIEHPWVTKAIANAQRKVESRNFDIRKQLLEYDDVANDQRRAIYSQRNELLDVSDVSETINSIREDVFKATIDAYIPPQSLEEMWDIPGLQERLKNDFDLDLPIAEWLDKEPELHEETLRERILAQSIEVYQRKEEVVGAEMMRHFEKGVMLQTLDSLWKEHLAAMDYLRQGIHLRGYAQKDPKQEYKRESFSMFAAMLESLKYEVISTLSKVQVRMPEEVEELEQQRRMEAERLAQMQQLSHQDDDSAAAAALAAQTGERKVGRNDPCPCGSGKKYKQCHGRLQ
The target of test [2] is T1, Ubiquitin-activating enzyme e1, putative (Leishmania donovani (strain BPK282A1)) (UniProt E9BSI1).
T1 sequence (whole entry): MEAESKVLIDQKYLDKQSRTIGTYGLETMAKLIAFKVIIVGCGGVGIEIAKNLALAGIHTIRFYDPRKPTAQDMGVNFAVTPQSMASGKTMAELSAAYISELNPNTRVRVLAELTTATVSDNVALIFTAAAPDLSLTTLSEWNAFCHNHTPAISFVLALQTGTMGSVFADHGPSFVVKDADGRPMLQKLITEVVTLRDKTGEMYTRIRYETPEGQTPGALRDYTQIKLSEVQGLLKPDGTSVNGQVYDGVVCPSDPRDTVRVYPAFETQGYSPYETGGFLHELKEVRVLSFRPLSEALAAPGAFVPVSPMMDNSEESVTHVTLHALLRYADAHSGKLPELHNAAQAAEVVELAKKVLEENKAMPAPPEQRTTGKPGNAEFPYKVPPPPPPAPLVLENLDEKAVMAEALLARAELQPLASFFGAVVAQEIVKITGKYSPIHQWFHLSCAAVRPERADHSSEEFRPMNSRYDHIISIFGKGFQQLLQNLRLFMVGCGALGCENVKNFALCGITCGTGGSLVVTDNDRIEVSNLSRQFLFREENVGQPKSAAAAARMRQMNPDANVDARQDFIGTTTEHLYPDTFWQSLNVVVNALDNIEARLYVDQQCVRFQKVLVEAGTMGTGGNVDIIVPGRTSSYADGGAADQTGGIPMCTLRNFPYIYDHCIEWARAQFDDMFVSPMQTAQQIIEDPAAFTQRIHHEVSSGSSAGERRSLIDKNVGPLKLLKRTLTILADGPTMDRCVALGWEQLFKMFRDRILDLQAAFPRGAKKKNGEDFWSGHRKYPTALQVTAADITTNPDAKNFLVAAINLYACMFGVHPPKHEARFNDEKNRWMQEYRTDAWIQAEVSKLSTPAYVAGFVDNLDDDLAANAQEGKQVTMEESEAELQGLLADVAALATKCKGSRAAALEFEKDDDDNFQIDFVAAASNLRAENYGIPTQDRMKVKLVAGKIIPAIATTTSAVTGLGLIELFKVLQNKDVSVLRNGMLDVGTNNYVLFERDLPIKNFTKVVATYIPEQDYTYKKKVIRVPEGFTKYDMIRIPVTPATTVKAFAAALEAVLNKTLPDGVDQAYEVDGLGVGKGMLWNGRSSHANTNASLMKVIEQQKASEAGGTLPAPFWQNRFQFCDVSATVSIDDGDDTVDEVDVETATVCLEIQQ
Kind of test: Leishmania donovani Ubiquitin Activating Enzyme (LdE1). It counts as functional. The note with it: 30 µM.

Test [3] has as its target AMP-activated protein kinase, AMPK (Homo sapiens) (UniProt P54646+O43741+P54619+Q9UGJ0+Q9Y478+Q13131+Q9UGI9). The experiment in a line: AMP-dependent Kinase enzyme assay. An in vitro enzyme assay that detects ADP turnover that is directly proportional to AMPK activity. This uses naive AMPK that is activated during the assay with MK-8722. It counts as functional. The settings on record: 30 µM.

The target of test [4] is Sialic acid-binding Ig-like lectin 9 (Homo sapiens) (UniProt Q9Y336). The experiment in a line: Hs-Siglec9 ALPHAscreen SOP 20170721. The settings on record: 10 µM. On the technique in general: In Alpha technology, singlet oxygen from a donor bead excites a nearby acceptor bead.
Sequence of Sialic acid-binding Ig-like lectin 9 (Homo sapiens) (Q9Y336 whole entry): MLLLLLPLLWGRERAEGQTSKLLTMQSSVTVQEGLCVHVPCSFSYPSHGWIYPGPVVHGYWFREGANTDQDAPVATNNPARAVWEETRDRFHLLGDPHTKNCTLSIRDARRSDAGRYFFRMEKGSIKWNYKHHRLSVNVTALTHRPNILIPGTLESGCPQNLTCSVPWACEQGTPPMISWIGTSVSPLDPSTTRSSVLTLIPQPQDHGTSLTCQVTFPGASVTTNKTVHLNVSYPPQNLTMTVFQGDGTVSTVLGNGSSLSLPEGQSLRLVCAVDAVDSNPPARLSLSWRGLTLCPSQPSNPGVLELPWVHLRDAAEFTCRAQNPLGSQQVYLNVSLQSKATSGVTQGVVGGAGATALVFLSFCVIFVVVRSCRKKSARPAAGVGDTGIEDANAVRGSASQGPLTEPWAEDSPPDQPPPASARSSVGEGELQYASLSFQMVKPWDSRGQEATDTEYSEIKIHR
The test system of test [5] is Trypanosoma cruzi. Kind of test: Trypanosoma cruzi phosphomannomutase and mannose-1-phosphate guanylyltransferase assay. It counts as functional. The settings on record: 10 µM.
Test [6] has as its target T2, Arginase-2, mitochondrial (Homo sapiens) (UniProt P78540).
T2 sequence (whole entry): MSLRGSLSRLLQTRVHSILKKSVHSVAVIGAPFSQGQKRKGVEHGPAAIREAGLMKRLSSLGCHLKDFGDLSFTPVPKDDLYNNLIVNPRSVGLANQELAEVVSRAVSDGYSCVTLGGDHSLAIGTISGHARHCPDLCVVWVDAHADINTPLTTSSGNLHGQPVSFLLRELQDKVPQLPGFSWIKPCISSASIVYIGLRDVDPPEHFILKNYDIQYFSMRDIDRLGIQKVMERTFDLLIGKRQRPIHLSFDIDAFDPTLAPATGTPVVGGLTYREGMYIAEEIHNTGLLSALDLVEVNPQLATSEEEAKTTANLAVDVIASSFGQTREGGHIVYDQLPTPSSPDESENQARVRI
Kind of test: in vitro enzyme assay to detect the production of urea directly proportional to the activity of Arginase II. Also: in the data most compounds retested in dose-response had high values. It counts as functional. The note with it: 33.3 µM.

The target in test [7] is T3, Proteasome subunit beta (Trypanosoma cruzi) (UniProt O96673).
T3 sequence (whole entry): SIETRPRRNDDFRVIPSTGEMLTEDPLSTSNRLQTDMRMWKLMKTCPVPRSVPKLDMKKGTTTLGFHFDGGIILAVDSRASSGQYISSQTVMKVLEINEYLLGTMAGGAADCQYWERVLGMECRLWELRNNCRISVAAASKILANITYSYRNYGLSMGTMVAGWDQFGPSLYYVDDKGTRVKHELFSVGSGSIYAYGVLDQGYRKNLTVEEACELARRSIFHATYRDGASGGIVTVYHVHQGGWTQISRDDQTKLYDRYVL
The experiment in a line: Trypanosoma cruzi proteasome chymotrypsin-like activity (TcProtChymo) assay. Also: in the data most compounds retested in dose-response had high values. It counts as functional. The settings on record: 9.37 µM.

The species entered for test [8] is Homo sapiens. Kind of test: To identify inhibition of the IFN signalling (Jak-Stat) pathway via expression of an eGFP reporter gene under the control of an IFN-stimulated response element (ISRE) containing MxA promoter. The settings on record: 30 µM. It counts as functional. On the technique in general: A reporter such as luciferase makes a cellular process visible.

The target of test [9] is T4, Tyrosyl-tRNA synthetase, putative (Trypanosoma cruzi (strain CL Brener)) (UniProt Q4DSP6).
T4 sequence (whole entry): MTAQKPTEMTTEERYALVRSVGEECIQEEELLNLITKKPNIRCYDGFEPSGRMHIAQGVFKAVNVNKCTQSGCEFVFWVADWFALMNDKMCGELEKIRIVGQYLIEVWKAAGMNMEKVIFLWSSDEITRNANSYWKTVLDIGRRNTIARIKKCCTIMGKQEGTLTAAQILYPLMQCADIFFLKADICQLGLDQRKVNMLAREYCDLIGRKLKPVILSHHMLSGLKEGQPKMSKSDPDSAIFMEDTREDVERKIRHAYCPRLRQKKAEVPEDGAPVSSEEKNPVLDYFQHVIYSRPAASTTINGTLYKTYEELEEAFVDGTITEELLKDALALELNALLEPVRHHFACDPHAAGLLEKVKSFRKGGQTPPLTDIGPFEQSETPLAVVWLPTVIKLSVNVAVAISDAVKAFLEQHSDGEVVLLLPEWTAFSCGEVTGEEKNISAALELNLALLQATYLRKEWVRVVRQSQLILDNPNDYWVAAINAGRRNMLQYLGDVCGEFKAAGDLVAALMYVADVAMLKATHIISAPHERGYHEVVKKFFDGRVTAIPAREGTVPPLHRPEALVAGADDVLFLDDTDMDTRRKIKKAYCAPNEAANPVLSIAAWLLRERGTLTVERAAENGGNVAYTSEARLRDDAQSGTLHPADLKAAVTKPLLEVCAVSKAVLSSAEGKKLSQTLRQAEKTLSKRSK
The experiment in a line: Trypanosoma cruzi tyrosyl tRNA synthetase (TcYRS) _High Tyrosine SOP. Also: in the data most compounds retested in dose-response had high values. It counts as functional. The settings on record: 30 µM.

In test [10] the target is T4, Tyrosyl-tRNA synthetase, putative (Trypanosoma cruzi (strain CL Brener)). Kind of test: Trypanosoma cruzi tyrosyl tRNA synthetase (TcYRS) SOP. It counts as functional. The settings on record: 30 µM.
For test [11], the target named is Chromo domain-containing protein 1 (Saccharomyces cerevisiae (strain ATCC 204508 / S288c) (Baker's yeast)) (UniProt P32657). The experiment in a line: ScCHD-1 Enzyme Inhibition Assay. Also: in the data most compounds retested in dose-response had high values. It counts as functional. The settings on record: 30 µM.
Sequence of Chromo domain-containing protein 1 (Saccharomyces cerevisiae (strain ATCC 204508 / S288c) (Baker's yeast)) (P32657 whole entry, the tested form may be a part): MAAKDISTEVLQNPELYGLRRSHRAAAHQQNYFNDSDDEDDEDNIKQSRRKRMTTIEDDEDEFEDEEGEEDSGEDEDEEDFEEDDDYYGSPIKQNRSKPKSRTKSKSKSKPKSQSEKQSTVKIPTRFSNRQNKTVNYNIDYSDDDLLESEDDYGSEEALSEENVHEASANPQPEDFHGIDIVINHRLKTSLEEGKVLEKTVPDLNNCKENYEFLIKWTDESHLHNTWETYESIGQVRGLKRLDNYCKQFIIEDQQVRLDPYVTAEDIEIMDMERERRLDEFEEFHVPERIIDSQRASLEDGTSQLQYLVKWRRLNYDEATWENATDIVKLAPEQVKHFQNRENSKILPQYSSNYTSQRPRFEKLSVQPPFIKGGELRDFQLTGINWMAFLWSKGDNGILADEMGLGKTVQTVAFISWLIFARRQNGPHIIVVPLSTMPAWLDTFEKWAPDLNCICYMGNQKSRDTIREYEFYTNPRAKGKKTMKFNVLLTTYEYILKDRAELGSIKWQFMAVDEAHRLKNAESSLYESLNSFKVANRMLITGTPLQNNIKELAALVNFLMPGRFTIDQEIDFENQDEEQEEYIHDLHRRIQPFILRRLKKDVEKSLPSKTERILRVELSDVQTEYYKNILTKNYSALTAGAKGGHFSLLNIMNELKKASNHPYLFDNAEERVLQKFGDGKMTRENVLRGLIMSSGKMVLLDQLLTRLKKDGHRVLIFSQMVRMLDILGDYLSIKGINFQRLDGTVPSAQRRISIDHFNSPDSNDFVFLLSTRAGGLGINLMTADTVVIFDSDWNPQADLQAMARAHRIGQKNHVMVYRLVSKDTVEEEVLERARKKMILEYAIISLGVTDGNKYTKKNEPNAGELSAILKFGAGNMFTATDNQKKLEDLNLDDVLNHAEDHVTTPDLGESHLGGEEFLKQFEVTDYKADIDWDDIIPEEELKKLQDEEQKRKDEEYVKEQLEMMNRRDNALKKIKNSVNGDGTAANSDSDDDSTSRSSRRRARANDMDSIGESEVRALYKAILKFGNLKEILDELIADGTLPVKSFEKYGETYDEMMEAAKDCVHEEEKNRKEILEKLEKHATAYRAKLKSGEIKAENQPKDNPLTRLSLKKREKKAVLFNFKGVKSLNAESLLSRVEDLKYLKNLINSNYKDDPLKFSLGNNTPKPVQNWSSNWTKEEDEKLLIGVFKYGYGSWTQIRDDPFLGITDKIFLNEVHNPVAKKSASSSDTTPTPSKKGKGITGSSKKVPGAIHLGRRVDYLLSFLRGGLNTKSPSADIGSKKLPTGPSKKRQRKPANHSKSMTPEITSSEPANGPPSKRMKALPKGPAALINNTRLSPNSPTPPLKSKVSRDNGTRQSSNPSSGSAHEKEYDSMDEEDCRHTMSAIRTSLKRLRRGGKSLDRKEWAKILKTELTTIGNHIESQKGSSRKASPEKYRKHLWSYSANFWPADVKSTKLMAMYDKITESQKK

With `CCc1nnc(CN2CCN(C(=O)c3ccccn3)CC2)o1`, the Percent Effect in test [1] was 0.554%; in test [2], 10.4%; in [3], 1.99%; in test [4] it was -1.91%; in test [5] it was -0.881%; in [6], 6.53%. For the same molecule, the Percent Effect in [7] was 4.45%; in test [8] it was 24.1%; in test [9], 5.71%; in test [10], 9.41%; in [11], -20.1%.

Regarding `COCCN1CCN(Cc2noc(C3CC3)n2)CC1C` (stereo unspecified), the Percent Effect in test [1] was 0.0669%; in test [2], 22.8%; in test [3], -4.5%; in test [4] it was -13.4%; in [5], -3.87%; in [6], 1.14%. Further, the Percent Effect is 10.7% in [7]; -0.744% in [8]; 1.48% in [9]; 11.4% in test [10]; -3.63% in test [11].

Turning to `Cc1cc(C)c2cc(CNCc3ccccc3)c3nn(C)c(=O)n3c2c1`, the Percent Effect in test [1] is -8.18%; in test [2], 9.46%; in test [3], -1.18%; in test [4] it was 8.69%; in test [5] it was 2.96%; in test [6], -2.09%. Moreover, the Percent Effect in [7] is 10.3%; in [8] it was 13.4%; in [9], 4.3%; in test [10], 3.9%; in test [11], -30.5%.

Regarding `O=C(NCCNc1cnccn1)N1CCN(Cc2cccnc2)CC1`, the Percent Effect in test [1] is -5.13%; in [2] it was 8.86%; in test [3] it was -3.44%; in [4] it was -10.1%; in [5], 3.38%; in [6], 1.5%. Also, the Percent Effect in test [7] was 15.1%; in test [8], 10.6%; in test [9] it was 7.29%; in [10] it was 20.2%; in test [11] it was -33.3%.

In the case of `COc1cccc2c1OCC(CNC(=O)CNC(N)=O)C2` (stereo unspecified), the Percent Effect in [1] was -5.81%; in test [2] it was 10.8%; in [3], -3.03%; in [4], 22.4%; in test [5] it was 7.33%; in test [6] it was 1.24%. The Percent Effect in [7] is 4.72%; in [8], -5.45%; in test [9], 5.38%; in test [10] it was 13.6%; in test [11], -9.37%.

As to `COCCCC1CCCN(C(=O)CCc2cc(O)no2)C1` (stereo unspecified), the Percent Effect is 0.503% in test [1]; 4.17% in test [2]; -6.36% in test [3]; 2.98% in test [4]; 1.46% in test [5]; 13.2% in test [6]. Further, the Percent Effect in [7] is 18.2%; in [8], 12.3%; in test [9] it was 8.42%; in test [10], 15.4%; in test [11] it was -2.19%.

Regarding `COc1cccc(-c2noc(-c3ccc(NCC4CC4)nc3)n2)c1OC`, the Percent Effect in test [1] was -6.26%; in test [2], 0%; in [3], -3.38%; in test [4], 6.76%; in [5] it was 8.47%; in [6] it was 2.08%. Also, the Percent Effect in test [7] was 11%; in [8], 31.3%; in test [9], 4.92%; in test [10], 13.6%; in test [11] it was -1.62%.

As to `COc1ccc(NC(=O)c2ccc[nH]2)c(N2CCN(C(C)=O)CC2)n1`, the Percent Effect is -1.32% in [1]; 10.8% in test [2]; -4.59% in [3]; -2.38% in test [4]; 0.781% in [5]; 37.1% in test [6]. Further, the Percent Effect in [7] is 7.18%; in test [8] it was -7.2%; in [9], 6.93%; in test [10], 13.4%; in test [11] it was -6.01%.

With `COc1c(C2CCCN2C(=O)c2cc(Cl)c[nH]2)c(C)nn1C` (stereo unspecified), the Percent Effect in test [1] was -5.79%; in [2] it was 5.41%; in test [3] it was 4.66%; in [4], -0.555%; in test [5], -0.781%; in test [6], 2.08%. Besides, the Percent Effect in test [7] was 4.31%; in test [8], -1.4%; in test [9], 9.9%; in test [10], -3.66%; in [11] it was -3.93%.

With `Cc1cnn(CC2CCCN2C(=O)c2cc(C)no2)c1` (stereo unspecified), the Percent Effect was -7.95% in test [1]; 5.26% in test [2]; -9.36% in test [3]; 0.94% in [4]; -8.12% in test [5]; 0.36% in test [6]. Also, the Percent Effect in [7] was -4.65%; in test [8] it was 2.42%; in test [9], -0.493%; in test [10], -8.64%; in [11], 10.5%.

Consider `Cc1nn(C(C)C)c(C)c1NC(=O)c1ccccc1`, for which the Percent Effect in test [1] was -2.77%; in test [2], 2.74%; in test [3] it was -0.803%; in [4], 6.74%; in test [5], 4.17%; in [6], -2.4%. Also, the Percent Effect in test [7] is 14.5%; in test [8], -0.0619%; in test [9] it was 7.29%; in test [10] it was -3.7%; in test [11] it was -1.66%.
